# In PubChem BioAssay (NCI):
# The panel holds about 83,000 compounds, 20% with a hit somewhere; the sample as a whole holds those more often.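 The test compound was applied at a single concentration to cells in 96-well plates for 48 hours, and percent growth was recorded.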 Unmarked numbers belong to inactive results. Activity calls are given as the source filed them. How the source made its calls: active means growth percent below 10; inactive means the rest.
# Columns and labels:
# Assay in all cases: NCI-60 one-dose screen, 48 h (100 = growth as untreated, 0 = no growth, -100 = all killed)
# Settings in all cases: 10 µM unless noted
# NCI-H23 lung = system: NCI-H23 lung
# NCI-H226 lung = system: NCI-H226 lung
# NCI-H322M lung = system: NCI-H322M lung
# HOP-62 NSCLC = system: HOP-62 NSCLC
# NCI-H460 lung = system: NCI-H460 lung
# HOP-92 NSCLC = system: HOP-92 NSCLC
# NCI-H522 lung = system: NCI-H522 lung
# A549/ATCC NSCLC = system: A549/ATCC NSCLC
# 786-0 renal = system: 786-0 renal
# DU-145 prostate = system: DU-145 prostate
# MALME-3M melanoma = system: MALME-3M melanoma
# MDA-MB-231 breast = system: MDA-MB-231 breast
# RXF 393 renal = system: RXF 393 renal
# SF-268 CNS = system: SF-268 CNS
# SF-295 CNS = system: SF-295 CNS
# SF-539 CNS = system: SF-539 CNS
# UACC-257 melanoma = system: UACC-257 melanoma
# M14 melanoma = system: M14 melanoma
# K-562 leukemia = system: K-562 leukemia
# COLO 205 colon = system: COLO 205 colon
SMILES,growth (NCI-H23 lung),growth (NCI-H226 lung),growth (NCI-H322M lung),growth (HOP-62 NSCLC),growth (NCI-H460 lung),growth (HOP-92 NSCLC),growth (NCI-H522 lung),growth (A549/ATCC NSCLC),growth (786-0 renal),growth (DU-145 prostate),growth (MALME-3M melanoma),growth (MDA-MB-231 breast),growth (RXF 393 renal),growth (SF-268 CNS),growth (SF-295 CNS),growth (SF-539 CNS),growth (UACC-257 melanoma),growth (M14 melanoma),growth (K-562 leukemia),growth (COLO 205 colon)
COc1ccc(-c2nnc(SCC(=O)NC3=NN=C(c4ccccc4)CS3)o2)cc1,103%,93.8%,102%,86.2%,101%,98.5%,93.3%,74.7%,101%,102%,105%,91.5%,117%,94.2%,98%,101%,67.1%,95.5%,,
CCOC(=O)C(O)C(O)(c1ccccc1)c1ccccc1 (stereo unspecified),102%,90.2%,96.7%,97%,110%,113%,92.8%,95.6%,102%,,103%,94.4%,113%,95.4%,95.6%,94.5%,106%,101%,98%,
O=[N+]([O-])c1ccc(-c2cc3c(Nc4ccc(Cl)c(C(F)(F)F)c4)ncnc3s2)cc1,-6.97% (active),20.1%,20.9%,20.8%,4.13% (active),-14.3% (active),-1.24% (active),10.1%,19.2%,23%,-22.8% (active),5.95% (active),5.99% (active),24.3%,-6.39% (active),14.9%,-18.6% (active),19.4%,,
Cc1csc(NC(=O)c2sc3nc(-c4cccs4)ccc3c2N)n1,94.2%,96.9%,102%,90.4%,99.3%,84.7%,82.3%,94.7%,,96.4%,99.6%,93.4%,107%,102%,99.7%,96.9%,109%,,90.2%,103%
Cc1c(Cl)cccc1NS(=O)(=O)c1ccccc1,113%,93.1%,110%,112%,112%,89.2%,98.4%,104%,106%,143%,124%,102%,95.3%,104%,95.2%,102%,95.1%,105%,,
O=C(C[C@@]1(O)C(=O)Nc2c(Cl)ccc(Cl)c21)c1ccc(C2CC2)cc1,37.5%,46.4%,53.1%,34.2%,6.3% (active),75.5%,19.4%,38.1%,,16.5%,41.9%,45%,-10% (active),54.8%,-9.37% (active),-27.7% (active),73%,,7.6% (active),1.09% (active)
Fc1ccc(Nc2nc(Nc3ccc(-c4nc5ccccc5[nH]4)cc3)c3cn[nH]c3n2)cc1,71%,86.9%,84.8%,85.6%,47.5%,79%,65.9%,73.1%,,54.3%,107%,22.2%,76.2%,75.1%,92.6%,85.5%,101%,,-28.7% (active),27.8%
CCCCCCCCN(CCCCCCCC)C(=N)c1ccnc2ccccc12,-66.4% (active),56.5%,-64.5% (active),-85.7% (active),-78% (active),-21.2% (active),-74.7% (active),-82.5% (active),-100% (active),,-78.5% (active),-77.2% (active),-87.8% (active),-71.8% (active),-84.4% (active),-87.6% (active),-68.9% (active),-84.6% (active),-52.7% (active),
O=[N+]([O-])c1ccc(-c2cc3c(Nc4ccc(Sc5nc6ccccc6s5)c(Cl)c4)ncnc3s2)cc1,19.9%,76.2%,55.5%,36.1%,11.8%,56.6%,30%,18.5%,61.6%,44.9%,62.9%,29.2%,68.8%,39.4%,23.2%,54.3%,66.6%,35.2%,,
N=C(N)c1ccc(-c2ccc(-c3ccc(Cl)cc3Cl)o2)cc1,,93.7%,-53.9% (active),-12.1% (active),-65.7% (active),45.3%,1.99% (active),-46.5% (active),-86% (active),-17.9% (active),17.4%,-69.7% (active),32.1%,47.3%,-77.1% (active),-61.7% (active),90.9%,8.85% (active),-12.9% (active),
O=C1N/C(=N/O)S/C1=C/c1cn(-c2ccccc2)nc1-c1ccccc1,,91.9%,87.3%,98%,104%,107%,95.6%,93.6%,83.7%,102%,141%,85.8%,95.6%,97.7%,107%,110%,113%,105%,94.2%,
CCN(CC)CCOC(=O)N1c2ccccc2Sc2ccccc21,,95.2%,89.7%,88.7%,103%,73.1%,68.7%,88.9%,91.4%,99.9%,91.4%,81.9%,98.3%,102%,93.8%,100%,102%,93.4%,90.7%,
CN1C(=O)CCC(N2C(=O)c3cccc(NCCOCCOCCNC(=O)c4cc5c(o4)C(=O)c4ccccc4C5=O)c3C2=O)C1=O (stereo unspecified),,-72.1% (active),-93% (active),-59.1% (active),-73.1% (active),65%,-35% (active),-45% (active),8.13% (active),-95.3% (active),-97.4% (active),-3.68% (active),-34.6% (active),-0.714% (active),-88.1% (active),-80.4% (active),-85.1% (active),-67.2% (active),10.5%,
Cc1nc(Nc2ccccn2)sc1C(=O)/C=C/c1ccc(Br)cc1,,85.6%,80%,63.4%,92%,96.3%,61.5%,86.2%,96.9%,66.7%,77.1%,71.1%,78.4%,78.8%,72.8%,84.7%,95.7%,80.7%,13.3%,
Cc1c(C)c2c(c(C)c1NC(=O)/C=C\C(=O)O)CCC(C)(CCCC(C)CCCC(C)CCCC(C)C)O2 (stereo unspecified),,-85.9% (active),102%,-13.4% (active),72.1%,45.5%,66.7%,61.1%,33.5%,80.2%,,70.9%,-93% (active),53.9%,66.3%,8.15% (active),20.5%,20.7%,71.9%,
Cc1nc(Nc2ccc(N)cc2)c2ccccc2n1,,97.6%,117%,104%,102%,109%,80.8%,103%,107%,117%,97.6%,93.9%,,106%,95.8%,96%,104%,,74.5%,92.2%
CC(=O)C(C(C)=O)c1nc2sc3cc(Cl)ccc3n2c(=N)c1C#N,,75.1%,87.3%,81.9%,95.2%,56%,83%,98.7%,98.3%,97.4%,95.2%,51.9%,109%,77.7%,98.4%,95.5%,108%,97.2%,85.2%,
Cc1nn(-c2ccccc2)c2c1C(c1ccc([N+](=O)[O-])cc1)C(C#N)=C(N)O2 (stereo unspecified),,99.3%,116%,94.3%,108%,91.7%,97.5%,102%,102%,111%,,87.4%,99.2%,108%,,95.9%,88.1%,106%,,
COc1cc2oc(-c3cccc(C(=O)Nc4ccc(C#N)cc4)c3)cc(=O)c2c(O)c1OC,,21.2%,72.7%,-31.8% (active),18.9%,79.2%,61.2%,37.4%,70.4%,34.2%,47.7%,,102%,50%,36.8%,82.4%,88.9%,,66.4%,39.9%
